An excerpt weighted towards active compounds, which were near 0.56% of everything screened.
N-glyco inh: blocks N-linked glycosylation in D54 reporter cells | D54 ERlucT glycosylation luciferase reporter, 24 h; percent of 100 nM tunicamycin response | AID 588692 | 0.23% of 360,000 active | reporter increase, % at 12.5 µM;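 active = mean luciferase reporter signal, scaled so untreated is 0 and the glycosylation-blocking control 100, at or above a set limit in every replicate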;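 note: luciferase carries N-glycosylation sites so blocking glycosylation raises the light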
ERp5 inh: inhibitors of human ERp5 | Q15084 | ERp5 insulin aggregation, absorbance 650 nm, 90 min | inhibition, % at 9.99 µM | 0.05% of 350,000 active | AID 651711;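 active = mean replicate inhibition above about 25%, with every replicate also reaching it, limit read from the data, passing the limit was not always enough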
Vif imaging: inhibitors of HIV Vif | HEK293T cells, Vif self-association by quenched fluorescence, imaging, 24 h | AID 602346 | inhibition, % at 7.49 µM | 0.35% of 340,000 active; in the data active = inhibition above about 50%, passing the limit was not always enough
PDI turbidity: blocks human protein disulfide isomerase activity. PDI insulin aggregation turbidity, A650, 90 min. inhibition, % at 10 µM. 0.052% of 350,000 active;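 active = mean inhibition across replicates of 30% or more, whatever share of single replicates reach that level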
Target sequence (P07237 whole entry, looked up): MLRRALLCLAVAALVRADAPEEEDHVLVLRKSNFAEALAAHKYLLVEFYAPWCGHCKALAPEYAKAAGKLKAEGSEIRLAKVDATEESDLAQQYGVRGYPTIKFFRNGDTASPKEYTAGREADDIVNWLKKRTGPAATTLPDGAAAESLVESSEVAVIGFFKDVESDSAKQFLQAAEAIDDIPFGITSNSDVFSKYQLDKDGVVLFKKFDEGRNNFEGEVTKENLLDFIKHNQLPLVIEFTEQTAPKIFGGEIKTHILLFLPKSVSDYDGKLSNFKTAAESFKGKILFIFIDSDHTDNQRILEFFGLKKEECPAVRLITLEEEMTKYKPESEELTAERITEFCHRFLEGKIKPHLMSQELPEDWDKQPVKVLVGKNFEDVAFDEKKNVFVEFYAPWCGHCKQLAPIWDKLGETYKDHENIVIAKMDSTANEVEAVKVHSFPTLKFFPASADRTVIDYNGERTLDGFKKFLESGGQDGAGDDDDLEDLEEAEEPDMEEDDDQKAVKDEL
PvdQ inh: blocks Pseudomonas aeruginosa PvdQ acylase activity. 0.063% of 340,000 active. AID 488965. inhibition, % at 10 µM. purified PvdQ acylase, fluorescence plate reader; in the data active = inhibition above about 30%, passing the limit was not always enough
Each line names hits and unclear results; the compound was inactive in the other large screens.

Cc1ccc(NC(=O)CSc2nccn2C)cc1F	none
COc1ccc2c(c1)OC[C@H]1[C@H]2N2C(=O)c3ccc(C)cc3NC(=O)[C@@]2(C)[C@H]1c1ccccc1	N-glyco inh 48 (no result: ERp5 inh)
Cc1ccc(OCC(=O)NCc2ccccc2)c([N+](=O)[O-])n1	none
CNc1ccc(/C=C/C(=O)c2cccc3ccccc23)cc1[N+](=O)[O-]	N-glyco inh 46
COc1cc(NC(=O)C/C(C)=N/NC(=O)Cc2ccc(Cl)cc2)c(OC)cc1Cl	Vif imaging 73 (no result: ERp5 inh)
COC(=O)C(=Cc1ccc(-c2ccsc2C(=O)OC)o1)C(=O)OC	N-glyco inh 35.1 (no result: ERp5 inh)
CC1=CCC(C(=O)O)C(C(=O)Nc2cccnc2)C1 (stereo not drawn)	Vif imaging 50.6
CCn1c(SCC(=O)Nc2nccs2)nnc1-c1ccc(C)cc1	none (no result: ERp5 inh)
O=S(=O)(c1cc(F)ccc1F)N1CCN(c2ncccn2)CC1	PDI turbidity 34.1
CC(OC(=O)c1c[nH]c2ccccc12)C(=O)N1CCCC1 (stereo not drawn)	Vif imaging 64
CCCCCCC(=O)N(O)C1CC(=O)N(c2ccc(Br)cc2)C1=O (stereo not drawn)	N-glyco inh 67.7 (no result: ERp5 inh)
N#CC(c1ccc(Cl)nn1)c1ccc(Cl)cc1Cl (stereo not drawn)	PvdQ inh 114 (no result: ERp5 inh)
C1CCN=C(Nc2nn[nH]n2)CC1	none (no result: ERp5 inh)
CCOc1ccc(NC(=O)CCC(=O)N2CCSc3ccccc32)cc1	none (no result: PDI turbidity)
COc1ccc2c(c1)C(=O)N1[C@H]3c4cc(Br)ccc4OC[C@@H]3[C@H](c3ccccc3)[C@]1(C)C(=O)N2	N-glyco inh 37 (no result: ERp5 inh)
Cc1cc(/C=C2\NC(=S)N(C)C2=O)ccc1N1CCCC1	Vif imaging active
Cc1cccc(CSc2nnc(CCNC(=O)OC(C)(C)C)o2)c1	none (no result: PvdQ inh)
COc1ccc(C#Cc2ccc([C@H]3[C@H]4CN(C(=O)NC(C)C)CC(=O)N4[C@H]3CO)cc2)cc1	none (no result: N-glyco inh, Vif imaging, PDI turbidity, PvdQ inh)
CC(=O)c1cccc(Nc2cc(C)nc3c(C)cc(C)cc23)c1	N-glyco inh 67 (no result: ERp5 inh)
COc1ccc2c(c1)OC[C@H]1[C@H]2N2C(=O)c3cc(Cl)ccc3NC(=O)[C@@]2(C)[C@H]1c1ccccc1	none (no result: ERp5 inh)
O=C(Nc1cccc(S(=O)(=O)N2CCCCC2)c1)c1ccc2ccccc2n1	none (no result: ERp5 inh)
CCCCNC(=O)c1cc(-c2ccc(OC)cc2)on1	none (no result: ERp5 inh)
COc1ccc(NC(=O)CCCC2CCCCC2)cc1S(=O)(=O)N1CCCCC1	none
NC(=S)c1ccc[n+]([O-])c1	none
CCCN1C(=O)/C(=C/c2ccc(N3CCOCC3)cc2)NC1=S	none
O=C(CCCCCn1c(=S)[nH]c2ccc(N3CCOCC3)cc2c1=O)NCc1ccccc1Cl	Vif imaging active
Cc1ccc(C(=O)CCC(=O)NCc2ccc(Cl)cc2)cc1	none
NNC(=O)c1nc(-c2ccccc2)cc(-c2ccccc2)n1	N-glyco inh 46.7
CC(Sc1nc(N)cc(=O)[nH]1)C(=O)Nc1sc2c(c1C#N)CCCC2 (stereo not drawn)	none
CCOC(=O)c1sc(SC)c(C(C)=O)c1C	none (no result: ERp5 inh)
Nc1ncnc2c1ncn2C1OC(COP(=O)(O)O)C(O)C1O (stereo not drawn)	Vif imaging 66
COc1cc(CC(=O)N2CCc3ccccc32)cc(OC)c1OC	none (no result: ERp5 inh)
COc1ccc(C(CCN(Cc2ccc(OC)c(OC)c2)C(C)=O)c2ccccc2)cc1 (stereo not drawn)	none
Cc1c(N=CN2CCOCC2)c(=O)n(C)c(=O)n1C	none (no result: ERp5 inh)
COc1ccc2c(c1OC)c(=O)n1c3ccc(OC(C)C(=O)NCCN4CCOCC4)cc3c3ccnc2c31 (stereo not drawn)	none (no result: PDI turbidity)
CC1=CCC(C(=O)O)C(C(=O)Nc2nc3ccc(S(C)(=O)=O)cc3s2)C1 (stereo not drawn)	none (no result: ERp5 inh)
CC(Oc1ccc2c(c1)c1ccnc3c4ccccc4c(=O)n2c13)C(=O)NCCN1CCOCC1 (stereo not drawn)	N-glyco inh 73.8 (no result: ERp5 inh, PDI turbidity)
Cc1ccc2c(c1)cc(CN(C(=O)N1CCOCC1)C1CCCC1)c1nnnn12	N-glyco inh 40
CCOC(=O)C1=C(O)/C(=C/c2ccc(-c3ccccc3C(=O)O)o2)SC1=Nc1ccc(C)cc1	none
O=C(CSc1nnc(CNc2ccc(F)cc2)o1)c1ccccc1	Vif imaging 62.2
CC(C)(C)c1ccc(OCC(=O)Nc2ccncc2)c(Br)c1	N-glyco inh 34
COc1ccc(S(=O)(=O)Oc2ccc3cccc(N)c3c2)cc1	none (no result: PvdQ inh)
Cc1ccc(S(=O)(=O)O/N=C2\CCCc3ccccc32)cc1	none (no result: ERp5 inh, Vif imaging)
Nc1ccc(N2CCOCC2)c2nonc12	PDI turbidity 66.3
CCOC(=O)c1ccc(Nc2ncccc2[N+](=O)[O-])cc1	PvdQ inh 44.5
O=C(NCc1ccccc1)C(c1ccc(C(F)(F)F)cc1)n1c(=O)c(-c2ccccc2)nc2ccccc21 (stereo not drawn)	none (no result: N-glyco inh, Vif imaging, PDI turbidity, PvdQ inh)
CCN(CC)CCNC(=O)c1cc2c(-c3ccc(Cl)cc3)nn(C)c2s1	N-glyco inh 36
O=C(NC1CCCC1)c1cc(Cl)ccc1[N+](=O)[O-]	PvdQ inh 94
Cc1ccc(S(=O)(=O)Nc2ccc(SC(F)F)cc2)c(C)c1	Vif imaging 61 (no result: ERp5 inh)
CN(C)/C=C/C(=O)c1ccc(OCCN(C)c2ccccn2)cc1	none
CC(C)CC(=NNC(=O)c1ccncc1)c1cc(Cl)ccc1O	Vif imaging 55.1
COc1ccc(-c2cc(C(F)(F)F)nc(S(=O)(=O)CCCC(=O)Nc3cccnc3Cl)n2)cc1OC	Vif imaging 115.2
CO[C@@H]1CN(C)C(=O)c2cc(NC(=O)C3CCOCC3)ccc2OC[C@H](C)N(C(C)=O)C[C@H]1C	none (no result: N-glyco inh, Vif imaging, PDI turbidity, PvdQ inh)
COc1cccc(C(=O)NCCSCc2ccccc2Cl)c1	none
CCN1CC=C2C(C#N)=C(N)C(C#N)(C#N)C(CCc3ccccc3)C2C1 (stereo not drawn)	Vif imaging 79.3 (no result: ERp5 inh)
O=C(/C=C/c1ccc(N2CCCCC2)c([N+](=O)[O-])c1)c1ccc(O)cc1	PDI turbidity 84.7
Cc1ccccc1OCC(=O)N/N=C/c1cccc2cccnc12	none
Cc1ccc(-n2nc3c(=O)n(CC(=O)NCCc4cccs4)nc(C)c3c2C)cc1	none (no result: ERp5 inh)
COc1ccc(C(=O)Oc2c(CN3CCOCC3)cc(Cl)c3cccnc23)cc1OC	none (no result: N-glyco inh, Vif imaging, PDI turbidity, PvdQ inh)
NNc1nc(-c2ccccc2)cc(-c2ccccc2)n1	none
COc1ccc(Cn2c(C)cc(O)cc2=O)cc1	none (no result: N-glyco inh, Vif imaging, PDI turbidity, PvdQ inh)
O=C(Cc1cccs1)Nc1ccc(-c2nc3ccccc3[nH]2)cc1	N-glyco inh 33 (no result: ERp5 inh)
C[C@@H]1CN([C@@H](C)CO)C(=O)c2cc(C#CC3CCCCC3)cnc2O[C@@H]1CN(C)S(=O)(=O)c1ccccc1	ERp5 inh 28.6 (no result: N-glyco inh, Vif imaging, PDI turbidity, PvdQ inh)
COc1cc2c(cc1OC)C(=O)N1[C@H]3c4cc(C)ccc4OC[C@@H]3[C@H](c3ccccc3)[C@]1(C)C(=O)N2	N-glyco inh 52
CCOC(=O)c1oc2cccc(O)c2c1CN(Cc1ccccc1)C(C)=O	PDI turbidity 52 (no result: ERp5 inh)
O=C(NC1CCCc2ccccc21)c1ccccc1Br (stereo not drawn)	Vif imaging 60
Cn1c(CNc2ccc(Cl)cc2)nc2ccccc21	none (no result: ERp5 inh)

Screening data deposited in PubChem by Broad Institute.
